In the library only some 12% were active in any assay of this set; here they are far more common.
Sm TGR inh – qHTS Assay for the Inhibitors of Schistosoma Mansoni Peroxiredoxins; Schistosoma mansoni thioredoxin glutathione reductase (TGR), Q962Y6; purified TGR, DTNB reduction, TNB absorbance 405 nm; Potency, µM (highest dose often 114 µM), inactives show at the top dose activity change, negative = inhibition, actives largely listed as inhibitors; 360,000 compounds, 3% hits; AID 485364, 2010; also: % is scaled to controls: 0 for no effect and ±100 for the full control effect; nearly all actives have a fitted effect of over 60% in size
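TGR 20 nM + NADPH 100 uM (dispensed conc.), cpd preinc 15 min RT; start with NADPH (500 uM addition) then DTNB (15 mM addition). Kinetic TNB absorbance, 405 nm filter. Four-parameter Hill fit across titration.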
Pf growth 48h – Primary qHTS for delayed death inhibitors of the malarial parasite plastid, 48 hour incubation; P. falciparum luciferase growth in erythrocytes, 48 h; Potency, µM (series often up to 28.7 µM), inactives show at the top dose activity change, negative = inhibition, most hits filed as inhibitors; 310,000 compounds, 5.9% hits; AID 504832, 2011; also: % is scaled to controls: 0 for no effect and ±100 for the full control effect
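Erythrocytes infected with P. falciparum carrying an integrated firefly luciferase reporter (2% hematocrit, 0.1% parasitemia final) were exposed to compounds in RPMI 1640 with 0.5% Albumax at 37 C, 5% CO2. Growth inhibition was scored as reduced luminescence.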
Pf growth 96h – Primary qHTS for delayed death inhibitors of the malarial parasite plastid, 96 hour incubation. P. falciparum luciferase reporter growth, 96 h. Potency, µM (top dose mostly 28.7 µM), for the others: top-dose activity change, negative = inhibition, hits mostly inhibitors. 320,000 compounds, 6.9% hits. AID 504834, 2011; also: % is scaled to controls: 0 for no effect and ±100 for the full control effect
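Plates of compound plus infected erythrocytes (2% hematocrit, 0.05% parasitemia final) incubate 96 hours, 37 C, 5% CO2. Detection reagent added; reduced luminescence from the parasites' luciferase reporter flags inhibition.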
SARS PLpro yeast – qHTS of Yeast-based Assay for SARS-CoV PLP; 330,000 compounds, 0.19% hits; Potency, µM (highest dose often 32.9 µM), for inactives: top-dose activity, positive = growth rescue, actives largely listed as activators; S. cerevisiae expressing SARS-CoV PLpro, growth rescue; calls by dose curve; also: 0% is about no effect; nearly all actives have a fitted effect of over 55% in size
Numbers without * were called inactive; u = inconclusive; x = no result given. Unless noted, calls follow the shape of the dose curve; as a rule, active = well fitted curve in the direction sought with a large enough effect; inconclusive = small, poorly fitted or top-dose-only effect, or another doubt; inactive = no such curve, though single readings can be large; an effect the other way counts as inactive or inconclusive. Potency is read from the fitted curve at half-maximal effect.

SMILES | Sm TGR inh | Pf growth 48h | Pf growth 96h | SARS PLpro yeast
CC(C)N1CCc2c(sc(NC(=O)c3ccc(S(=O)(=O)N4CCOCC4)cc3)c2C#N)C1 | 45µM* | -13% | u | 2%
O=C(Nc1cc(S(=O)(=O)N2CCCCC2)ccc1N1CCOCC1)c1ccc(F)cc1 | 6% | u | u | -5%
O=C(COc1ccc(S(=O)(=O)NC2CCCCC2)cc1)NC1CCCCC1 | 8% | 15µM* | u | 17%
COc1ccccc1-c1nc2n(n1)C(c1ccccc1Cl)C(C(=O)Nc1cccnc1)=C(C)N2 (stereo not drawn) | 14% | x | x | x
CCOC(=O)c1nnn(-c2nonc2N)c1-c1ccc(F)cc1 | -7% | 12µM* | 3% | -6%
CC1(C)Cc2c(cnn2-c2ccccc2)C(NC(=O)CCCN2CCCCC2=O)C1 (stereo not drawn) | 0% | -8% | 6.6µM* | 21%
Cc1cccc(-c2nc(CS(=O)CC(=O)NC3CCCCC3)c(C)o2)c1 (stereo not drawn) | 56µM* | 25% | u | 5%
NC(=O)c1cc([N+](=O)[O-])ccc1NCC1CCCCC1 | 2% | -68% | u | -13%
O=C(CCN1C(=O)c2ccccc2S1(=O)=O)NCc1ccccc1Cl | -14% | 13% | 1% | 5%
COc1cccc(S(=O)(=O)Nc2ccc(C(=O)NCc3ccco3)cc2)c1 | -22% | -5% | 38% | 10%
CN(CC1CCCN(CCc2cccc(C(F)(F)F)c2)C1)C(=O)c1cc2ccccc2o1 (stereo not drawn) | -18% | 10µM* | 31% | 1%
Cc1ccc(/C=C2\C(=O)NC(=O)N2C)o1 | 35µM* | 27% | -5% | 2%
CCCCn1c(N2CCC(Cc3ccccc3)CC2)nc2c1c(=O)[nH]c(=O)n2C | 4% | 9.3µM* | u | -24%
CCN(CC)c1ccc(NC(=O)c2cnn3c(C(F)F)cc(-c4ccccc4)nc23)cc1 | 6% | x | x | x
Cc1nn(CC(=O)NCc2ccccc2Br)c(=O)c2cc3occc3n12 | 1% | x | x | x
Cc1ccc(N(CC(=O)N/N=C/c2ccc(OC3CSC3)cc2)S(=O)(=O)c2ccccc2)c(C)c1 | -3% | u | 12µM* | 5%
Nc1c(C(=O)Nc2ccc3c(c2)OCCO3)nnn1Cc1cccc(F)c1 | -18% | 31% | 43% | 10%
Cc1ccc(NC2=NCC(=O)N2C2CCCC2)cc1 | x | 15% | 5.9µM* | 1%
CN(C)S(=O)(=O)c1ccc2c(c1)nc(CCC(=O)Nc1ccc3c(c1)OCO3)n2C | -10% | u | u | -13%
COc1ccc(C2=NN3C(=O)c4c(ccc(OC)c4OC)C3C2)cc1 (stereo not drawn) | 5% | 2.6µM* | -16% | -8%
CCOc1ccc2[nH]c(=O)c(CN(Cc3ccco3)C(CC)c3nnnn3Cc3ccccc3)cc2c1 (stereo not drawn) | 16µM* | 5.9µM* | u | 2%
CCOc1ccc(N2C(=O)NC(=O)/C(=C\c3ccccc3[N+](=O)[O-])C2=O)cc1 | u | 9% | 20% | 1%
O=C(c1ccc(Cl)c(S(=O)(=O)N2CCc3ccccc3C2)c1)N1CCN(c2ccccc2)CC1 | -16% | u | u | -2%
CC(C)(C)c1ccc(NC(=O)C2CCCN(c3cnccn3)C2)cc1 (stereo not drawn) | 31% | u | -19% | -31%
CCn1nc(C)c(CCN(C)C(=O)Nc2cc(Cl)c(OC)cc2OC)c1C | 4% | x | x | x
SMILES | Sm TGR inh | Pf growth 48h | Pf growth 96h | SARS PLpro yeast
CCCOc1ccc(C(=O)Nc2ccc(C)cc2[N+](=O)[O-])cc1 | 3% | 43% | 1% | 15%
NC(N)=N/N=C/c1ccc(OCc2ccccc2Cl)cc1 | 3% | 0.15µM* | 0.13µM* | -22%
CCOC(=O)c1c(C)[nH]c(CCC(=O)Nc2ccc(C)c(F)c2)c1C | 14% | x | x | x
O=C(NCCC(=O)N1CCN(c2ccc(F)cc2)CC1)c1ccco1 | 45µM* | -17% | 4% | -3%
COc1cc2ncnc(NCc3ccccc3Cl)c2cc1OC | x | u | u | 0%
CC(C)(C)NC(=O)C(=O)NNC(=O)c1cccc(Br)c1 | 4% | 64% | 2.1µM* | -1%
CCN(CC1CCCN(CCc2cccc(F)c2)C1)C(=O)c1cc2ccccc2o1 (stereo not drawn) | -16% | u | 80% | 1%
Cc1ccc(-c2nnc3c4ccccc4c(C)nn23)cc1S(=O)(=O)N1CCN(CCO)CC1 | 9% | 0.41µM* | u | 2%
O=C(Nc1ccncc1)c1cc2ccccc2cc1O | 0% | u | 8.3µM* | -23%
CCCNCC1C(Oc2ccc(Cl)cc2)C(=O)N1c1ccccc1C (stereo not drawn) | 1% | 10µM* | 7% | -8%
COc1ccc(NC(=O)c2ccc(-n3c(C)ccc3C)cc2)c(OC)c1 | 28µM* | u | u | 0%
O=C(NCc1cccnc1)c1ccc(CS(=O)(=O)Cc2ccc(Cl)cc2)o1 | u | -26% | x | 0%
CC1(C)Cc2c(sc3c2c(=N)n(Cc2ccco2)c(=O)n3Cc2ccc(Cl)cc2)CO1 | u | 5.2µM* | 10µM* | -5%
Cc1ccc(N2CCN(S(=O)(=O)c3ccc(F)c(C)c3)CC2)c(C)c1 | 0% | -2% | x | -3%
CCS(=O)(=O)c1nc(S(=O)(=O)c2ccc(C)cc2)c(NCc2ccccn2)s1 | 1% | -24% | -33% | 1%
CC(C)Cn1c(-c2ccc(C#N)cc2)nc2c1c(=O)[nH]c(=O)n2CC(C)C | -10% | x | 10µM* | 8%
COc1ccc(CCNc2ncnc3c2cnn3-c2ccc(F)cc2)cc1 | 7% | x | x | x
Cc1ccc(N(C)C(=O)c2cnn(-c3ccccc3)c2C)c(C)c1 | -15% | 5.2µM* | 5.2µM* | -2%
Nc1ccc2nc(CCCCc3nc4ccccc4[nH]3)[nH]c2c1 | 0% | u | u | -3%
CCOC(=O)c1sc(=S)n(-c2cc(OC)ccc2OC)c1N | 1% | -8% | 9.3µM* | -31%
COCc1c(C(=O)NCC2COc3ccccc3O2)oc2ccccc12 (stereo not drawn) | 2% | 12µM* | u | 0%
Cc1cc(C)c2c(n1)SCCN2C(=O)Nc1ccc(C(=O)Nc2cc(Cl)ccc2C)cc1 | 4% | x | x | x
O=c1c2sc3ccccc3c2n(Cc2ccc(F)cc2)c(=O)n1Cc1ccccc1 | -8% | x | x | x
Cc1ccccc1-c1nn(-c2ccc(F)cc2F)cc1CNCCN(C)C | -1% | u | 13µM* | -2%
CCCCOc1cccc(-c2cc(C(=O)NNC(=S)NCC)c3ccccc3n2)c1 | 7% | x | 12µM* | 14%
